From PubChem BioAssay (EPA / NIEHS) come the findings set out here.

Results filed as inconclusive are left out. The source made the active and inactive calls. Rule for the calls, unless noted: active = hit-call score of the fitted dose curve at least 0.9, where 1 is the maximum; inactive = score below 0.9.

Test [1] can be described thus: ACEA_ER_80hr: ACEA Biosciences xCELLigence Real-Time Cell Analysis on Estrogen Receptor Agonism for Proliferation (AID 2282667; active = hit-call score of the fitted dose curve at least 0.9, where 1 is the maximum). The settings on record: T47D proliferation, impedance (xCELLigence), 80 h. Summed up: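 Real-time electrical impedance tracked growth of the human breast line T47D, with the 80 h post-dosing value used. Dosing spanned eight 1:4 steps down from a 100 uM final top concentration, run in duplicate.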

Test [2] is described as follows: APR_HepG2_CellCycleArrest_24hr: Apredica 24-hour HepG2 Assay for Cell Cycle Arrest (AID 2282905).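 Note: cell cycle arrest scored as ratio of 2N to 4N nuclear DNA content.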 The settings on record: imaging, actives raise or lower the signal. Summed up:
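Cell cycle arrest is scored from nuclear DNA content measured by high-content imaging of Hoechst 33342-stained HepG2 cells following 24-hour treatment at ten concentrations up to 200 uM, with DMSO as baseline.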

The nature of test [3]: APR_HepG2_NuclearSize_24hr: Apredica 24-hour HepG2 Assay for Nuclear Size (AID 2282907). The settings on record: high-content imaging, actives raise or lower the signal. The method in brief: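 Compounds in DMSO (final 0.5%) were added to human HepG2 hepatoma cells at ten concentrations up to 200 uM for 24 hr. Fixed nuclei were stained with Hoechst 33342, and nuclear diameter was quantified from automated images.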

A short description of test [4]: APR_HepG2_CellLoss_24hr: Apredica 24-hour HepG2 Assay for Cell Loss (AID 2282908).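 For AC50: fit in both directions so a hit may be cell loss or gain.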 The settings on record: high-content imaging. Summed up:
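Cell number is quantified by fluorescence imaging of Hoechst 33342-stained nuclei following dosing at 0.39–200 uM in 0.5% DMSO. Curves are fitted in both directions from the DMSO baseline.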

The nature of test [5]: APR_HepG2_MicrotubuleCSK_24hr: Apredica 24-hour HepG2 Assay for Microtubule CSK Stabilty (AID 2282909). The settings on record: HepG2 microtubule cytoskeleton imaging, actives raise or lower the signal. The method in brief: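 Steps: dose HepG2 for 24 h (0.39–200 uM, 0.5% DMSO); fix 30 min in 3.7% formaldehyde at room temperature; permeabilize; stain alpha-tubulin 60 min; image microtubule cytoskeleton at 20x. Signal change fitted in both directions relative to DMSO.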

Test [6] in a line: APR_HepG2_MitoticArrest_24hr: Apredica 24-hour HepG2 Assay for Mitotic Arrest (AID 2282910). The settings on record: high-content imaging, actives raise or lower the signal. The method in brief:
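Compounds are dosed onto HepG2 cells across ten concentrations up to 200 uM for 24 hr. Cells are then fixed in 3.7% formaldehyde, permeabilised, and labelled for phospho-histone H3 and nuclei; images are scored by cell cycle analysis and fitted bidirectionally relative to DMSO.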

Test [7] can be described thus: APR_HepG2_MitoMembPot_24hr: Apredica 24-hour HepG2 Assay for Mitochondrial Membrane Potential (AID 2282911). The settings on record: imaging, actives raise or lower the signal. Summed up:
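Cells are dosed for 24 hr across 0.39 to 200 uM with solvent held at 0.5% DMSO. They are then stained with 250 nM MitoTracker Red CMXRos for 30 min, fixed in 3.7% formaldehyde and imaged.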

Test [8] in a line: APR_HepG2_MitoMass_24hr: Apredica 24-hour HepG2 Assay for Mitochondrial Mass (AID 2282912). The settings on record: high-content imaging, actives raise or lower the signal. Summed up:
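The liver line HepG2 was dosed in duplicate across a 0.39–200 uM series, with final DMSO held at 0.5% v/v, and harvested at 24 hr. High-content imaging measured mitochondrial dye staining.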

Test [9] is described as follows: APR_HepG2_p53Act_24hr: Apredica 24-hour HepG2 Assay for p53 Activation (AID 2282913).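 Note: p53 protein immunofluorescence averaged per cell in HepG2 with Hoechst nuclei.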 The settings on record: high-content imaging, actives raise or lower the signal. Summed up: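 Human HepG2 liver cells; 24 hr cpd treatment, 0.39–200 uM, 0.5% DMSO final. Fixed in 3.7% formaldehyde, permeabilized with 0.5% Triton X-100, stained with anti-p53/Cy5 plus Hoechst 33342. Six images per well at 20x; gain or loss vs DMSO.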

The nature of test [10]: APR_HepG2_CellCycleArrest_72hr: Apredica 72-hour HepG2 Assay for Cell Cycle Arrest (AID 2282914). The settings on record: high-content imaging, actives raise or lower the signal. The method in brief: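 Read-out is Hoechst-stained nuclear DNA content measured by automated fluorescence imaging (20x, six images per well), fitted in both directions relative to DMSO. Human HepG2 liver cells received 0.39–200 uM compound for 72 hr at 0.5% v/v DMSO.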

Test [11] in a line: APR_HepG2_CellLoss_72hr: Apredica 72-hour HepG2 Assay for Cell Loss (AID 2282915). The settings on record: high-content imaging. Summed up:
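Cell number comes from Hoechst 33342-labelled nuclei, imaged at 20x after 3.7% formaldehyde fixation. Dosing was 0.39–200 uM, ten concentrations in duplicate, 0.5% DMSO final, for 72 h. Bidirectional fit relative to DMSO baseline.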

Test [12] can be described thus: APR_HepG2_P-H2AX_72hr: Apredica 72-hour HepG2 Assay for H2AX Phosphorylation (AID 2282916).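 Note: phospho-histone H2A.x immunostain intensity per cell marking DNA damage.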 The settings on record: imaging, actives raise or lower the signal. Summed up: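 Following 72 hr treatment with 0.39–200 uM compound, HepG2 cells were formaldehyde-fixed, permeabilized and stained for phospho-H2A.x; signal was measured by high-content imaging and fitted bidirectionally against DMSO controls.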

Test [13] in a line: APR_HepG2_MitoMembPot_72hr: Apredica 72-hour HepG2 Assay for Mitochondrial Membrane Potential (AID 2282917). The settings on record: imaging, actives raise or lower the signal. Summed up:
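Membrane potential read by MitoTracker Red CMXRos (250 nM, 30 min, pre-fixation) fluorescence imaging of HepG2 after 72 hr exposure. Ten concentrations, 0.39–200 uM, duplicate wells, 0.5% DMSO; fitted in both directions against DMSO baseline.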

The nature of test [14]: APR_HepG2_MitoticArrest_72hr: Apredica 72-hour HepG2 Assay for Mitotic Arrest (AID 2282918). The settings on record: high-content imaging, actives raise or lower the signal. Summed up: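 Read-out is phospho-histone H3 immunofluorescence with Hoechst nuclear segmentation, imaged at 20x. Human HepG2 liver cells received ten concentrations (0.39–200 uM, final DMSO 0.5% v/v) for 72 hr before fixation. Gain or loss of signal was fitted relative to DMSO.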

Test [15] in a line: APR_HepG2_MicrotubuleCSK_72hr: Apredica 72-hour HepG2 Assay for Microtubule CSK Stabilty (AID 2282919). The settings on record: HepG2 microtubule cytoskeleton, high-content imaging, actives raise or lower the signal. The method in brief: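 Read-out is tubulin fluorescence intensity from high-content imaging of HepG2 cells, with nuclei identified by Hoechst 33342. Treatment lasts 72 h at 0.39–200 uM, and curves are fitted bidirectionally against the DMSO negative control.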

Test [16] is described as follows: APR_HepG2_P-H2AX_24hr: Apredica 24-hour HepG2 Assay for H2AX Phosphorylation (AID 2282920). The settings on record: high-content imaging, actives raise or lower the signal. Summed up: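 HepG2, 24 hr, cpd 0.39–200 uM (10 conc, duplicate), DMSO 0.5% v/v final. Fix 3.7% formaldehyde, Triton X-100 permeabilize, anti-phospho-H2A.x 1:200 + Hoechst 2 ug/mL. Imaged, bidirectional fit vs DMSO.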

Test [17] is described as follows: APR_HepG2_StressKinase_72hr: Apredica 72-hour HepG2 Assay for Stress Kinase (AID 2282921). The settings on record: HepG2 stress kinase (phospho-c-Jun) imaging, actives raise or lower the signal. Summed up: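 Fluorescence intensity of Cy3-tagged anti-phospho-c-Jun antibody, quantified per cell from Hoechst-defined nuclei across six images per well, served as the read-out following 72 h exposure (0.39–200 uM, 0.5% v/v DMSO).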

Test [18] can be described thus: APR_HepG2_StressKinase_24hr: Apredica 24-hour HepG2 Assay for Stress Kinase (AID 2282922). The settings on record: HepG2 stress kinase (phospho-c-Jun) imaging, actives raise or lower the signal. The method in brief:
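HepG2, 24 hr dosing, 0.39–200 uM in duplicate, 0.5% DMSO; formaldehyde fix (3.7%), 0.5% Triton X-100; anti-phospho-c-Jun + Cy3 secondary, Hoechst counterstain; ArrayScan imaging; bidirectional curve fit vs DMSO baseline.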

Test [19] in a line: APR_HepG2_p53Act_72hr: Apredica 72-hour HepG2 Assay for p53 Activation (AID 2282923).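 Note: average cellular p53 protein immunofluorescence intensity in HepG2 cells.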 The settings on record: high-content imaging, actives raise or lower the signal. The method in brief:
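HepG2 monolayers receive test compounds in duplicate at ten concentrations (0.39 through 200 uM) for 72 hr. They are then formaldehyde-fixed, antibody-labelled for p53, Hoechst-stained and imaged, with activity fitted bidirectionally versus DMSO.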

Test [20] is described as follows: APR_HepG2_MitoMass_72hr: Apredica 72-hour HepG2 Assay for Mitochondrial Mass (AID 2282924).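 Note: MitoTracker Red CMXRos stain intensity per cell imaged as mitochondrial mass.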 The settings on record: high-content imaging, actives raise or lower the signal. Summed up:
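HepG2, 72 hr cmpd, 10 conc 0.39–200 uM in dup, DMSO 0.5% v/v. MitoTracker Red CMXRos 250 nM 30 min pre-fix; formaldehyde 3.7% fix 30 min RT. HCS imaging, gain/loss fit vs DMSO.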

The term AC50 denotes the concentration at which the activity in the assay is half-maximal.

Turning to `CCCOc1sc(C(=O)N2CCC(c3cc(CN)ccc3F)CC2)c(C)c1Br`, the molecule was classed as inactive in test [1], in test [3], in test [8], in test [10], in test [13] and in [18]. Moreover, the AC50 was 22.3 µM (active) in [2]; 6.74 µM (active) in test [4]; 15.6 µM (active) in test [5]; 5.77 µM (active) in test [6]; 7.27 µM (active) in test [7]; 4.2 µM (active) in test [9]. The AC50 in test [11] is 7.86 µM (active); in test [12] it was 22.7 µM (active); in test [14], 5.79 µM (active); in test [15], 6.58 µM (active); in [16], 4.23 µM (active); in [17] it was 32.1 µM (active). Besides, the results for the AC50 in test [19] and in [20] were 47.1 µM (active) and 44.5 µM (active), respectively.
For the molecule `CCCCC(CC)COC(=O)CCCCC(=O)OCC(CC)CCCC` (stereo unspecified), the molecule was classed as inactive in [1], in test [2], in test [3], in test [4], in [5] and in [6]. In addition, the result in test [7], in test [8], in test [9], in test [10], in test [11] and in test [12] was inactive. The call in test [13], in test [14], in test [15], in test [16], in test [17] and in test [18] was inactive. For the same molecule, the result in test [19] and in test [20] was inactive.
Take `CN1CCN(c2ccccc2/C=C2\SCCN(c3ccc(Cl)c(Cl)c3)C2=O)CC1`: the outcome in [1], in test [2], in test [8], in test [10], in [12] and in test [13] was inactive. Besides, the result in test [18] and in test [19] was inactive. In addition, the AC50 in test [3] is 11.2 µM (active); in test [4], 24 µM (active); in test [5] it was 80.7 µM (active); in test [6], 7.46 µM (active); in test [7], 53.6 µM (active); in test [9], 23.5 µM (active). For the same molecule, the AC50 in test [11] is 12.4 µM (active); in test [14] it was 4.25 µM (active); in [15] it was 23.5 µM (active); in [16] it was 32.7 µM (active); in test [17] it was 19.4 µM (active); in test [20] it was 109 µM (active).
With `COC(=O)CCCCC(=O)OC`, the molecule was classed as inactive in test [1], in [2], in [3], in test [4], in test [5] and in test [6]. Moreover, the call in [7], in test [8], in test [9], in [10], in test [11] and in [12] was inactive. The call in test [13], in [14], in test [15], in test [16], in test [17] and in [18] was inactive. The result in [19] and in test [20] was inactive.
Consider `CC(O)C(=O)O` (stereo unspecified), for which the molecule was classed as inactive in test [1].
Regarding `CCCCOCCO`, the outcome in [1], in test [2], in [3], in test [4], in [5] and in test [6] was inactive. The result in test [7], in test [8], in test [9], in [10], in [11] and in test [12] was inactive. Further, the outcome in test [13], in test [14], in test [15], in test [16], in test [17] and in test [18] was inactive. The molecule was called inactive in test [19] and in test [20].
